# Results taken from PubChem BioAssay AID504333 (National Center for Advancing Translational Sciences (NCATS), 2011).
# Screen size: about 360,000 compounds; about 16,000 (4.4%) were called active. Roughly 9% stayed inconclusive and do not appear here. The sample holds actives, similar compounds and a random draw of the others, so the mix is not that of the screen. A number with no mark means an inactive call. Calls follow the shape of the dose curve; as a rule, active = well fitted inhibition curve with a large enough effect; inconclusive = small, poorly fitted or top-dose-only effect; inactive = no such curve, though single readings can be large or run the other way.
# Target: Bromodomain adjacent to zinc finger domain protein 2B (Homo sapiens) (UniProt Q9UIF8)
# Assay: qHTS Assay for Inhibitors of BAZ2B; also: nearly all actives have a fitted effect of over 60% in size
# Conditions: AlphaScreen BAZ2B-H3K14Ac peptide displacement; series mostly up to 114 µM; activity change, negative = inhibition: at the top concentration
# Procedure, shortened: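 BAZ2B (50 nM) with biotin-H3(5-23)K14Ac peptide (50 nM) in PBS pH 7.4, 0.01% Tween-20, preformed 30 min, then compound 30 min at room temperature; top concentration 110uM. AlphaScreen streptavidin donor/nickel chelate acceptor beads (10 ug/mL final), 20 min dark, signal read.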
# % is scaled to controls: 0 for no effect and ±100 for the full control effect; potency is read from the fitted curve at half-maximal effect.
# Bromodomain adjacent to zinc finger domain protein 2B (Homo sapiens), sequence (Q9UIF8 whole entry, looked up, the tested form may be a part): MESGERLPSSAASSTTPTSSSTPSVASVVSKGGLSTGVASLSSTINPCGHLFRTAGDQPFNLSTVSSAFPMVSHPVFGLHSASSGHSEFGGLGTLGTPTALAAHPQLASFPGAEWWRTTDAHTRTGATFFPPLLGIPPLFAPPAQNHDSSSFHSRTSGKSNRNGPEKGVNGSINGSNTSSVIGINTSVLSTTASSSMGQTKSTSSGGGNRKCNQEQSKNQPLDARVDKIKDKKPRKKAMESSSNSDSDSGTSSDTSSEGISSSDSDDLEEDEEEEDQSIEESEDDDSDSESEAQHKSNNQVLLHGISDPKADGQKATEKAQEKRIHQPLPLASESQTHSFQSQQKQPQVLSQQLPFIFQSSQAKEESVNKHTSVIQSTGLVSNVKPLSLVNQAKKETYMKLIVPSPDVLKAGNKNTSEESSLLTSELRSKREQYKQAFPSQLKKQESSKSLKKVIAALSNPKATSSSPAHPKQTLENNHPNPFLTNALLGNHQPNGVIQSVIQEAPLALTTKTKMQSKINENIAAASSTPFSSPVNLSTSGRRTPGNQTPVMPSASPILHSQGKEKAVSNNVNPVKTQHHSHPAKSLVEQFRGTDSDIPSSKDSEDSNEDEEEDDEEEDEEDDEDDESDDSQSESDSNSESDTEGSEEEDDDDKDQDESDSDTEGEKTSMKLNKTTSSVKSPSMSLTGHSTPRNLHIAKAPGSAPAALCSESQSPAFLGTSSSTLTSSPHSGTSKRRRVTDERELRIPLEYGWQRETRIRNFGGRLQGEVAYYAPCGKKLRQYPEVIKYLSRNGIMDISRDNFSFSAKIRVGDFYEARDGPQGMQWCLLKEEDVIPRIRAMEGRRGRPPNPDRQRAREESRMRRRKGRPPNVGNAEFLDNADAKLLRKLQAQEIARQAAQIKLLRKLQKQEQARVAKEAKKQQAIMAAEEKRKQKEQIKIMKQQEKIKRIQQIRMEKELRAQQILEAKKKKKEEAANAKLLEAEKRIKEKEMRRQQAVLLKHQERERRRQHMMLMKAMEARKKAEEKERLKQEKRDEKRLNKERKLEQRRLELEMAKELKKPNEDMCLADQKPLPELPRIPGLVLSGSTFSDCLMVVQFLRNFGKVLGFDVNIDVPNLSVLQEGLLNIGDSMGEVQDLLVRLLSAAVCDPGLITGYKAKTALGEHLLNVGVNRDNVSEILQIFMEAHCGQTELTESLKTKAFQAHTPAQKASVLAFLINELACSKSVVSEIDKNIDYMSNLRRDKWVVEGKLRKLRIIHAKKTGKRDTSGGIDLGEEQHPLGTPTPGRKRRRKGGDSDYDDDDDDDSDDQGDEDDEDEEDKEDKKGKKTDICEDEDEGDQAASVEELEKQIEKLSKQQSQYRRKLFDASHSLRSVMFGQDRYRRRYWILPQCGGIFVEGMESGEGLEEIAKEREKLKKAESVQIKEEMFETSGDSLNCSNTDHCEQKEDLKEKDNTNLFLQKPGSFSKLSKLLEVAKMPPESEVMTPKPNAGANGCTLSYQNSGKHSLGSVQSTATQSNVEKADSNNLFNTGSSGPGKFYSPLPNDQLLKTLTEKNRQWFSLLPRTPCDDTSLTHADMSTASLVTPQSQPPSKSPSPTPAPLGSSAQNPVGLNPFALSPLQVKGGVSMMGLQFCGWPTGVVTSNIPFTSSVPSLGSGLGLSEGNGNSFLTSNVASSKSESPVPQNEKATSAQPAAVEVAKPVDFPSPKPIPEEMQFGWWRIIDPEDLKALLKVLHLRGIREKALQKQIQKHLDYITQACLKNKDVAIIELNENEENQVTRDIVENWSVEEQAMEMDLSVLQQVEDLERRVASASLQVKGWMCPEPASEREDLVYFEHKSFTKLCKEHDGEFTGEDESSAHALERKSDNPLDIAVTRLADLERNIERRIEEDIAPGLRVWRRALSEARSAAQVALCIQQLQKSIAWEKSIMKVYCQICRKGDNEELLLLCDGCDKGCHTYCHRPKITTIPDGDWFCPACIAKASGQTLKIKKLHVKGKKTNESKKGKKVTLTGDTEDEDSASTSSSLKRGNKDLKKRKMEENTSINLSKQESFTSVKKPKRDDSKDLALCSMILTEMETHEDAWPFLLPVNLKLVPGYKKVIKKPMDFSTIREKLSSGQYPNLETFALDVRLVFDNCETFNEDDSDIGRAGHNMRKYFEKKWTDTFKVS
Compound,Potency,"activity change, negative = inhibition"
Cc1cc(C)c(OCC(=O)N/N=C/c2ccco2)c(C)c1,–,3.11%
O=C(CC1N=C2c3ccccc3N=C(SCc3cccc(Cl)c3)N2C1=O)NCc1ccc2c(c1)OCO2 (stereo not given),–,-11.8%
COc1ccc(NC(=O)CCCN2C(=O)CCn3nc(-c4cn(C)c5ccccc45)cc32)cc1OC,–,-24.7%
CCN(CC)C(=O)N(CC)Cc1ccccc1,–,8.44%
CCCCc1nc2ccccc2c(NC(=O)CN2CCN(C)CC2)c1CCC,50.1 µM (active),–
O=C(CCc1ccccc1)Nc1nn[nH]n1,70.8 µM (active),–
CCOc1ccc(CNC(=O)CCc2c(C)nn(-c3ccc(N4CCCCC4)nn3)c2C)cc1,–,-15.5%
CN1CCN(C2(CNC(=O)COc3ccc(C(C)(C)C)cc3)CCCCC2)CC1,–,-24.8%
Cn1cc(Cl)c(C(=O)NNC(=S)Nc2cccc(Cl)c2)n1,–,2.35%
Cc1cc(Cl)ccc1OCC(=O)N(Cc1ccc(N(C)C)cc1)C1CCS(=O)(=O)C1 (stereo not given),35.5 µM (active),–
Cn1ccc2cc(S(=O)(=O)N3CCCC(C(=O)NCc4ccccc4F)C3)ccc21 (stereo not given),–,-3.06%
CCOc1cc(C)c(S(=O)(=O)NCc2ccccn2)cc1C,–,-7.56%
COc1ccc2c(c1)C=C(C(=O)NCc1cc(Br)ccc1OC)CO2,–,-25.9%
CCN(Cc1ccccc1)C(=O)c1cn(-c2cccc(OC)c2)c(=O)c2ccccc12,–,1.06%
O=C(CCCCn1c(=O)c2ccccc2n(CC(=O)Nc2cccc(C(F)(F)F)c2)c1=O)NCc1ccc2c(c1)OCO2,–,1.18%
CCCCS(=O)(=O)c1oc(-c2cccs2)nc1S(=O)(=O)c1ccccc1,–,-1.72%
Cc1ccnc(-n2sc3ccccc3c2=O)n1,25.1 µM (active),–
COc1ccc(Cl)cc1S(=O)(=O)N1CCN(CC(=O)C(C)(C)C)CC1,–,10.4%
Cc1ccccc1CNC(=O)C(=O)NCC(c1cccs1)S(=O)(=O)c1cccs1 (stereo not given),–,-7.59%
COc1cccc(CNCCSc2nnnn2C)c1OCc1ccccc1Cl,–,-22%
O=C(O)C(c1ccccc1)N1C(=O)/C(=C\c2ccc(-c3cccc(Cl)c3)o2)SC1=S (stereo not given),22.4 µM (active),–
COc1ccc(NC(=O)CN(C)C(=O)c2cc(-c3ccc(C)o3)nc3ccccc23)cc1,–,-4.4%
CCOC(=O)C1=C(C)N=C2c3ccccc3C(=O)C2C1c1ccc(Br)cc1 (stereo not given),22.4 µM (active),–
CCc1nnc(NC(=O)c2ccc(S(=O)(=O)NC3CCCCC3)cc2)s1,–,2.26%
CC1=C(c2ccc(C)cc2)S(=O)(=O)NC1=NCCCN1CCN(c2cc(C)ccc2C)CC1,–,-24.4%

Compound,Potency,"activity change, negative = inhibition"
O=S(=O)(c1ccc2nc(NCc3ccccc3Cl)ccc2c1)N1CCCCC1,–,-19.2%
C#CCOCCOCCOCCNc1nc(N2CCN(C(=O)CCCCCCCCCCNC(=O)Cn3cc(CCCCCN)nn3)CC2)nc(N2CCN(C(=O)CCCCCCCCCCNC(=O)[C@H](CO)n3cc(CCCSC)nn3)CC2)n1,50.1 µM (active),–
COc1cc(C(=O)Nc2ccc(OCc3cc(=O)n4ccc(C)cc4n3)cc2)cc(OC)c1OC,–,-3.88%
Oc1ccc2ccccc2c1N=Nc1nccs1,2 µM (active),–
Oc1ccccc1-c1nc(/C=C/c2ccc(F)cc2)no1,–,2.43%
COc1ccccc1Nc1nc(N)nc(N)c1S(=O)(=O)c1ccccc1,–,-19.9%
COc1ccc(NC(=O)C2CCN(c3ccc(Sc4ccc(C)cc4)nn3)CC2)c(OC)c1,–,1.5%
CCOC(=O)c1cc(NC(=O)c2ccc(F)cc2)c(=O)n2c1oc1ccccc12,–,-12%
COC(=O)c1ccccc1NC(=O)c1cc(-c2ccccc2O)no1,–,-17.4%
CCn1nc(C(=O)Nc2ccc(N3CCOCC3)cc2)c2ccccc2c1=O,–,-3.8%
CSc1cccc(NC(=O)CN2C(=O)CCc3cc(S(=O)(=O)N4CCCCC4)ccc32)c1,–,-3.68%
CCOc1cc(/C=N/NC(=O)c2cc(-c3ccccc3)nc3ccccc23)ccc1O,–,-0.596%
COc1ccc(-c2nc3ccc(C(=O)NCc4ccc(C)cc4)cc3nc2-c2ccc(OC)cc2)cc1,–,23.8%
Cc1ccc(Cl)cc1-n1ncc2c(N3CCC(C(N)=O)CC3)ncnc21,–,-1.64%
C=C(C)CNC(=S)N/N=C/c1ccccc1OCC(=O)O,–,-35.9%
Cc1ccc(-n2ncc3c(NCCCn4ccnc4)ncnc32)cc1Cl,44.7 µM (active),–
Nc1ccc(C(=O)NCc2ccccc2)cc1,–,-7.75%
COCCN1C(=O)N[C@@H](c2ccccc2)C(C(=O)OC)=C1C,–,-4.69%
COc1ccc(-c2nc3ccccc3c(=O)n2CCc2ccc(O)cc2)cc1,–,-7.15%
Cc1cccc(-n2ccnc2SCC(=O)Nc2cccc3ccccc23)c1C,14.1 µM (active),–
O=C(CNC(=O)c1ccc(F)cc1)c1ccccc1,–,11.6%
Cc1ccc(OCCSc2nc3ccc(NC(=O)COc4ccc(C)cc4)cc3s2)cc1,–,0.408%
NNc1nc2c(Cl)cccc2s1,44.7 µM (active),–
Cc1ccc(NC(=O)CC2S/C(=N/N=C3\CCCc4ccccc43)NC2=O)cc1 (stereo not given),–,-32%
CC(C)(C)OC(=O)NNc1c2ccccc2nc2ccccc12,–,-38.3%
